Assay results published in publication PMC5540273 (PLoS ONE, 2017).

Legend:
Conditions in all cases: concentration: 1 μM, replicates: in singlicate; n = 1
[1] = tested on: PRKCH
[2] = tested on: PRKCI
[3] = tested on: PRKCQ
[4] = tested on: PRKD1
[5] = tested on: PRKD2
[6] = tested on: PRKD3
[7] = tested on: PRKG1
[8] = tested on: PRKG2
[9] = tested on: T1, PRKR
T1 construct: gene EIF2AK2

[10] = tested on: PRKX
[11] = tested on: PRP4
[12] = tested on: T2, PYK2
T2 construct: gene PTK2B

[13] = tested on: QSK
[14] = tested on: RAF1
[15] = tested on: RET
[16] = tested on: RIOK1
[17] = tested on: RIOK2
[18] = tested on: RIOK3
[19] = tested on: RIPK1
[20] = tested on: RIPK2
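Further: KINOMEscan kinase panel screen.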

Compound | %Inh [1] [%] | %Inh [2] [%] | %Inh [3] [%] | %Inh [4] [%] | %Inh [5] [%] | %Inh [6] [%] | %Inh [7] [%] | %Inh [8] [%] | %Inh [9] [%] | %Inh [10] [%] | %Inh [11] [%] | %Inh [12] [%] | %Inh [13] [%] | %Inh [14] [%] | %Inh [15] [%] | %Inh [16] [%] | %Inh [17] [%] | %Inh [18] [%] | %Inh [19] [%] | %Inh [20] [%]
CNc1nc(-c2ccc3c(N)n[nH]c3c2)cc(N2C[C@@H](C(=O)NC3CCCCC3)OC[C@H]2C)n1 [GSK2375584] | 23 | 18 | 0 | 13 | 23 | 0 | 1 | 18 | 4 | 61 | 16 | 15 | 0 | 14 | 4 | 40 | 1 | 35 | 10 | 1
COc1ccc2cc(-c3nc(-c4ccccc4C(C)C)[nH]c3-c3ccncc3)ccc2c1 [SB-660566] | 0 | 15 | 54 | 21 | 0 | 32 | 7 | 0 | 0 | 1 | 4 | 1 | 2 | 39 | 4 | 34 | 0 | 0 | 2 | 21
Cc1ccc(NC(=O)Nc2ccccc2F)cc1-c1ccc(C(=O)Nc2ccncc2)cc1 [GSK1398477] | 39 | 0 | 19 | 0 | 4 | 23 | 8 | 0 | 0 | 49 | 2 | 0 | 20 | 70 | 21 | 44 | 11 | 6 | 15 | 6
COc1ccc(Nc2nccc(N3CCC(NC(=O)c4cc5ccccc5s4)C3)n2)cc1 (centres unmarked) [GSK1379738] | 0 | 15 | 7 | 0 | 12 | 100 | 0 | 0 | 0 | 12 | 57 | 0 | 0 | 11 | 14 | 24 | 0 | 36 | 28 | 0
COc1ccc(Nc2nccc(-c3ccc(NC(=O)c4cc5cc(F)ccc5[nH]4)cc3)n2)cc1 [GSK1229496] | 20 | 15 | 0 | 0 | 0 | 100 | 0 | 0 | 0 | 5 | 41 | 0 | 0 | 17 | 0 | 40 | 0 | 53 | 5 | 4
O=C(Nc1n[nH]c2nc(-c3cccs3)c(Br)cc12)C1CC1 [SB-735297] | 4 | 0 | 7 | 0 | 0 | 0 | 2 | 3 | 0 | 0 | 8 | 16 | 8 | 0 | 0 | 7 | 11 | 0 | 8 | 95.4
Cn1cncc1C(=O)NC1CCN(c2ccnc(Nc3ccc(F)cc3)n2)C1 (centres unmarked) [GSK1379717] | 0 | 7 | 0 | 0 | 0 | 4 | 0 | 99.3 | 0 | 0 | 35 | 0 | 0 | 43 | 0 | 24 | 0 | 2 | 2 | 6
COc1ccc(Nc2nccc(N3CCC(NC(=O)C(C)c4ccc(Cl)cc4)C3)n2)cc1 (centres unmarked) [GSK1379735] | 24 | 0 | 23 | 0 | 0 | 21 | 0 | 80 | 0 | 22 | 14 | 0 | 0 | 34 | 2 | 27 | 6 | 17 | 5 | 10
Fc1ccc(-c2nn3cccc(F)c3c2-c2ccncc2)cc1 [GW475620] | 42 | 39 | 14 | 16 | 60 | 34 | 34 | 0 | 0 | 4 | 29 | 0 | 0 | 17 | 98 | 30 | 7 | 39 | 0 | 27
CCn1c(-c2ccccc2)nc2cnccc21 [SB-733416] | 3 | 8 | 44 | 0 | 1 | 0 | 0 | 0 | 0 | 5 | 7 | 20 | 9 | 3 | 23 | 45 | 0 | 0 | 0 | 6
CNc1nc(-c2ccc3c(N)n[nH]c3c2)cc(N2C[C@@H](C(=O)Nc3ccccc3)CC[C@H]2C)n1 [GSK2298859] | 0 | 10 | 0 | 0 | 20 | 0 | 18 | 32 | 0 | 97 | 11 | 0 | 18 | 4 | 4 | 57 | 0 | 38 | 1 | 0
COc1cc2ncnc(Nc3cccc(Br)c3)c2cc1OC.Cl [GI230329] | 0 | 15 | 4 | 0 | 6 | 0 | 9 | 1 | 0 | 6 | 37 | 12 | 11 | 0 | 47 | 29 | 0 |  | 2 | 38
